Shown are actives, neighbours in structure and some others; about 2.2% of the full set was active somewhere.
ADAM10 inh: ADAM10 inhibition, QFRET primary screen; AID 720582; recombinant ADAM10, EDANS/DABCYL FRET peptide cleavage, 3 h; inhibition, % at 7 µM; 370,000 compounds, 0.62% hits;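 active means inhibition above a per-campaign cutoff equal to the mean of compounds falling between control-based bounds plus 3 SD, cut at about 20% in these data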;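 further: 0% = DMSO wells while the 100% control is not disclosed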
NPR1 activator: GC-A (human) enzyme activation. P16066. HEK293 GC-A cells, cGMP TR-FRET, EC30 ANP; 0% at EC30 ANP, 100% saturating ANP. activation, % at 10 µM. 370,000 compounds, 0.14% hits. AID 1671463; in the data active means activation above about 40%
Target sequence (P16066 whole entry, looked up): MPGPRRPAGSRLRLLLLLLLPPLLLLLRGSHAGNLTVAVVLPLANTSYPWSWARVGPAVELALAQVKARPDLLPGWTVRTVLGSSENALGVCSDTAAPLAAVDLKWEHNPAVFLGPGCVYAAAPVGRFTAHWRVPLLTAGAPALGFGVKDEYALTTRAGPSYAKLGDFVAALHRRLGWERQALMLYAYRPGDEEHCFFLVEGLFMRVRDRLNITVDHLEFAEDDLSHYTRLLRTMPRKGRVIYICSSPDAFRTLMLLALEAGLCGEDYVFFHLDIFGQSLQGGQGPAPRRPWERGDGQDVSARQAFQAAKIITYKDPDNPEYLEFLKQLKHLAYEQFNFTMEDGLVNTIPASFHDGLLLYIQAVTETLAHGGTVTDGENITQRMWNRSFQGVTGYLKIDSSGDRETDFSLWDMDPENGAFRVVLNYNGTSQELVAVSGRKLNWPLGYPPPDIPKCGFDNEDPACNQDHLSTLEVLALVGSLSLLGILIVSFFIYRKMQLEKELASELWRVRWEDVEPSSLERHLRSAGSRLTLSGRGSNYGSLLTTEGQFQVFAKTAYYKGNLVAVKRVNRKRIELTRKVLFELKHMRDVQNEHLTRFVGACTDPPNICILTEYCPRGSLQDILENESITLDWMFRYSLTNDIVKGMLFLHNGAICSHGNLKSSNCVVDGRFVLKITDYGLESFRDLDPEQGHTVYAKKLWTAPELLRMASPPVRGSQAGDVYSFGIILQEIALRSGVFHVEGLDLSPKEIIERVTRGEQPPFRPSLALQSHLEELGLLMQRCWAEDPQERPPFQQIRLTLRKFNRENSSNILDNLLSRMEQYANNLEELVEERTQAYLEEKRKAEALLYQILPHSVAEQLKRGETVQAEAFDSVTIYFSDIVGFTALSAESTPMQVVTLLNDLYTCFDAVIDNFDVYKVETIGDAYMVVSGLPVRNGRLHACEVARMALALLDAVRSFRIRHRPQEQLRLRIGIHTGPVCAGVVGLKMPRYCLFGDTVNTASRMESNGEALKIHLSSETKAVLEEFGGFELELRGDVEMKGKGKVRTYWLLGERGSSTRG
GC-B act: GC-B (human) receptor activation; activation, % at 10 µM; HEK293-GC-B cells, CNP EC30, cGMP TR-FRET; 0% at EC30 CNP, 100% saturating CNP; P20594; 370,000 compounds, 0.11% hits; AID 1920062;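 active means activation at 10 µM reaching about 35% in either raw or pattern-adjusted values, limit read from the data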
KLK7 zymogen act: proKLK7 (human) activation, primary screen; P49862; purified proKLK7, EDANS-DABCYL substrate fluorescence; 100% is mature enzyme control, 0% vehicle; activation, % at 7 µM; 370,000 compounds, 0.9% hits;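 active means activation above the mean of all tested compounds plus 3 SD, computed per campaign excluding outliers beyond control limits, cut at about 13% in these data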
ADAM17 inh: inhibits human ADAM17; inhibition, % at 6.95 µM; AID 720648; 370,000 compounds, 0.83% hits; recombinant ADAM17, EDANS/DABCYL FRET peptide cleavage;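 active means inhibition above the mean of compounds lying between control limits plus 3 SD, set per campaign, cut at about 8.5% in these data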;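 further: 0% = DMSO-only wells as the low control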
KLK7 act conf: confirmation of human kallikrein-7 zymogen activators; shares compounds with KLK7 zymogen act; 3,200 compounds, 68% hits; purified proKLK7, EDANS-DABCYL substrate fluorescence; scaled: vehicle 0, mature enzyme 100; activation, % at 7 µM;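 active means activation, as change over the incubation, above the mean of all tested compounds plus 3 SD, cut at about 13% in these data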
EDANS interfere: optically interferes with EDANS-DABCYL signal, flagging KLK7 hits; shares compounds with KLK7 zymogen act; EDANS-DABCYL substrate fluorescence interference, no enzyme, 4 h; solvent 0%, active enzyme control 100%; 3,200 compounds, 80% hits; activation, % at 7 µM; AID 686952;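 active means activation above the all-compound mean plus 3 SD, ignoring values outside control-based bounds, cut at about 4.8% in these data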;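 further: value is the 4 h activation minus the activation read at time zero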
K7 EDANS ctr: optically interferes with EDANS-DABCYL fluorescence, kallikrein-7 activator counter-screen | shares compounds with KLK7 zymogen act | EDANS-DABCYL peptide fluorescence interference, no enzyme | EC50, µM | 250 compounds, 20% hits | AID 720493;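 active means compounds that raise the fluorescence signal in this interference counterscreen, with EC50 at or below 10 µM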;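 further: intact quenched peptide substrate alone read at 355 nm excitation and 520 nm emission; signal is fluorescence gain from T0 to T4 after four hours at room temperature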
* = called active by the depositor; i = inactive; · = not tested or not shown.

SMILES | ADAM10 inh | NPR1 activator | GC-B act | KLK7 zymogen act | ADAM17 inh | KLK7 act conf | EDANS interfere | others
O=C(O)c1cc2c(s1)-c1ccccc1OC2 | i | 1.4 | -0.8 | 34.1* | i | 77.0* | 72.7*
Cc1cc(NCC2CCCO2)n2c(nc3ccccc32)c1C#N (configuration not stated) | i | 12.1 | 7.3 | 16.1* | -305.4 | 43.6* | 34.3*
O=C(c1ccc(Cl)cc1)N1CCC(Oc2cccnc2)CC1 | -4.5 | -4.0 | 0.7 | -0.3 | -2.8 | · | ·
COc1ccc(S(=O)(=O)Nc2ccc3c(c2)C(=O)N([C@@H](C)CO)C[C@H](C)[C@H](CN(C)S(=O)(=O)c2ccc(F)cc2)O3)cc1 | 5.8 | 4.8 | 6.4 | -0.7 | 2.1 | · | ·
CC1CCN(c2ccc(C(=O)O)cc2NS(=O)(=O)c2ccc(C(C)(C)C)cc2)CC1 | -9.7 | 0.5 | -7.9 | -0.5 | -0.9 | · | ·
CN(C)c1ccc(-c2nc3cc(N)ccc3o2)cc1 | i | 29.7 | 1.4 | 23.4* | -426.6 | 9.5 | 24.1*
O=C(Nc1nccs1)c1cc(-c2ccco2)nc2ccccc12 | -199.4 | -13.2 | 1.0 | 15.5* | -55.8 | 0.9 | -2.1
N#Cc1nc(-c2cccs2)oc1NCCN1CCOCC1 | i | -0.5 | 1.9 | 27.8* | -375.5 | 42.5* | 39.1*
O=C(CSc1nnc(-c2cccnc2)n1Cc1ccco1)Nc1ccc(F)cc1Cl | -12.3 | -5.0 | -1.4 | -0.4 | -9.7 | · | ·
COc1ccc(C(=O)/C=C/c2ccc(O)cc2)cc1 | -104.7 | 0.8 | -5.2 | 17.6* | -20.3 | 4.3 | 5.5*
CN(C)c1ccc(C2Nc3ccccc3C(=O)N2NS(C)(=O)=O)cc1 (configuration not stated) | -366.4 | -6.5 | 1.9 | 21.8* | -130.3 | 5.1 | 5.9*
CC(C)NC[C@@H](O)c1ccc(O)c(O)c1 | -16.5 | 0.8 | 0.4 | 32.6* | -7.5 | 50.5* | 48.8*
O=c1c2cc(N3CCOCC3)ccc2[nH]c(=S)n1CCCN1CCCCC1 | -128.9 | -3.9 | -0.1 | 120.8* | -37.0 | 29.4* | 24.1* | K7 EDANS ctr=>69.5
CCC[C@H](/C=C/C(=O)OC(C)(C)C)Sc1ccc(OC)cc1 | -8.5 | -1.3 | -4.6 | -0.2 | -1.9 | · | ·
Cc1nn(-c2ccccc2)c2sc(C(=O)NCCc3ccccc3)cc12 | -4.9 | 7.3 | 11.7 | -0.1 | 2.1 | · | ·
Cc1ccc(S(=O)(=O)N2CC3(O)CN(C(=O)OC(C)C)N(C(=O)OC(C)C)CC3(OC(=O)Nc3c(C)noc3C)C2)cc1 (configuration not stated) | -3.6 | -0.6 | 0.1 | 0.3 | -2.3 | · | ·
C[C@H](O)[C@@H]1CN2CCc3ccc(N4CCOCC4)cc3[C@@H]2C[C@@H]1N(C)C(=O)c1cccc(Cl)c1 | -7.2 | 1.0 | -1.3 | 0.0 | -1.1 | · | ·
CC(C)(C)OC(=O)NCc1cc2c(cc1/C=C/S(=O)(=O)NCc1ccc(F)cc1)OCO2 | -44.3 | -4.6 | -4.8 | 0.2 | -12.5 | · | ·
Cc1ccc(S(=O)(=O)N2CCN(C(=O)c3cccn3C)CC2)cc1 | -4.8 | -1.8 | 0.9 | -0.3 | -1.9 | · | ·
O=C(CCNC(=O)c1ccc(Cl)cc1)NC1CCCCCC1 | -3.2 | 1.4 | -3.7 | 0.4 | -3.5 | · | ·
CC1Sc2ccc(S(=O)(=O)N3CCC(C(=O)NCCc4ccccc4)CC3)cc2NC1=O (configuration not stated) | 9.2 | -2.3 | -3.4 | 0.2 | -0.9 | · | ·
COC(=O)Cc1c(C)c2ccc(OC(=O)c3ccco3)cc2oc1=O | i | 7.7 | 8.4 | 439.0* | i | 735.6* | 740.9*
COc1ccc(C(C(=O)N(C)C2CCCC2)N(Cc2ccc(F)cc2)C(=O)c2csc(N3CCOCC3)n2)cc1OC (configuration not stated) | -7.2 | -10.9 | -11.9 | 0.6 | -2.1 | · | ·
CSc1ccc(C2NC(=O)c3ccccc3N2)cc1 (configuration not stated) | i | -6.5 | 0.7 | 16.9* | -261.3 | 16.7* | 12.7* | K7 EDANS ctr=>69.5
COCCn1c(N)c(C(=O)NCC2CCCO2)c2nc3ccccc3nc21 (configuration not stated) | i | 21.8 | 6.5 | 12.9* | i | -143.1 | -182.5
SMILES | ADAM10 inh | NPR1 activator | GC-B act | KLK7 zymogen act | ADAM17 inh | KLK7 act conf | EDANS interfere | others
CC1CCCN(CCCNC(=O)c2coc3nc4ccccc4nc23)C1 (configuration not stated) | i | 0.3 | 4.7 | 30.3* | -460.1 | 50.1* | 76.0*
Cc1cc(C)cc(-c2c(C(=O)c3ccc(Br)cc3)[nH]c(N)c2C(=O)NCc2ccc(Cl)cc2)c1 | -9.1 | -17.8 | -24.6 | · | -2.2 | · | ·
CC(=O)O[C@H]1C=C[C@@H](C#Cc2ccc(C(C)(C)C)cc2)O[C@@H]1COC(=O)Nc1ccccc1 | 0.2 | 0.8 | 8.5 | 0.5 | 0.1 | · | ·
Cc1ccc(S(=O)(=O)N2CCCC2C(=O)N2CCc3ccccc3C2)cc1C (configuration not stated) | -10.4 | 1.9 | 1.8 | -0.4 | 1.0 | · | ·
O=C(/C=C/c1cccs1)Nc1nccs1 | -27.0 | 1.8 | -1.3 | 15.1* | -10.9 | 9.8 | 17.1*
COc1ccc(N2CCN(CCC(=O)c3ccc4ccccc4c3)CC2)cc1 | -14.3 | -1.4 | 3.4 | 21.9* | -11.8 | 15.0* | 14.7*
Cc1cc(=O)oc2cc(NC(=S)NCc3ccccn3)ccc12 | i | -3.3 | -3.1 | 58.2* | i | 37.7* | 46.1*
O=C1CC(N(O)c2ccccc2)C(=O)N1c1cc(Cl)cc(Cl)c1 (configuration not stated) | -9.1 | 8.7 | 4.0 | 47.8* | 0.4 | 645.3* | 616.9*
O=[n+]1cc(-c2cc3ccccc3o2)n([O-])c2c1CCCC2 | -162.4 | -0.3 | -0.6 | 14.9* | -45.1 | 12.4 | 17.8*
N#CC1=C(N)Oc2cc(N)ccc2C1c1ccc(F)cc1F (configuration not stated) | -215.0 | 23.0 | 2.5 | 17.0* | -98.2 | 13.4* | 15.0*
C=CCN1C[C@@H](COCc2ccccc2)Oc2cc(F)ccc2S1(=O)=O | 2.7 | 1.5 | 3.7 | 0.6 | 1.6 | · | ·
COc1ccc(-c2ccnc3c(Br)c(C)nn23)cc1 | -21.1 | 4.6 | 3.6 | 1.3 | 2.4 | · | ·
CCN1c2ccccc2-c2nc3ccccc3n2C1c1ccco1 (configuration not stated) | i | -10.9 | -5.0 | 27.1* | i | -9.2 | -13.0
COc1ccc(NC(=O)c2cc(-c3cc(Cl)ccc3C)n[nH]2)cn1 | 0.3 | 1.2 | -0.4 | 0.8 | 0.3 | · | ·
COc1ccccc1C1C2=C(CC(C)(C)CC2=O)N(CC(=O)O)C2=C1C(=O)CC(C)(C)C2 | i | -4.5 | 1.6 | 21.3* | -269.1 | 30.2* | 34.0*
O=C1c2ccccc2NC(c2ccccn2)N1c1ccccc1F (configuration not stated) | i | 0.2 | -5.0 | 18.2* | -327.8 | 22.5* | 21.8*
CCOC(=O)c1cc2cc(OCc3ccccc3)ccc2nc1C | -23.7 | 4.2 | 0.3 | -3.4 | -10.4 | · | ·
Cc1ccc(S(=O)(=O)NC(C(=O)Oc2cc3oc(=O)cc(C)c3cc2Cl)C(C)C)cc1 (configuration not stated) | i | -1.9 | 1.4 | 103.9* | i | 172.8* | 101.7*
